# Sampled rows, rich in hits. Any-hit rate of the full collection: about 21%.
# Shiga inhibitor = A qHTS for Small Molecule Inhibitors of Shiga Toxin. Vero cells, Shiga toxin protein synthesis inhibition reporter. inhibition, % at 38.7 µM. 290,000 compounds, 9.2% hits. AID 2315, 2010; in the data active means inhibition mostly above about 28%, no sharp cut-off; inactive means mostly below about 43%; further: 0% is about no effect
# HCV inhibitor = qHTS Assay for Inhibitors of Hepatitis C Virus (HCV) | 340,000 compounds, 3.4% hits | Huh7.5.1 HCVcc-Cre infection, luciferase reporter, 44 h | AID 651820, 2012 | Potency, µM (top dose mostly 41.8 µM), for inactives: top-dose activity change, negative = inhibition, actives largely listed as inhibitors; further: potency means the concentration at half of the fitted maximal effect; on the % scale 0 is the no-effect control and ±100 the full control effect
#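 1,000 cells/well; 4 h culture; + compound; + HCVcc-Cre (~0.5 moi); 44 h; luciferase substrate, RT 15 min; read 15 sec.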
# HCMV inh = qHTS Assay for inhibitors of the human cytomegalovirus (HCMV). HFF cells, HCMV-luciferase reporter, 72 h; active compounds read low. activity change, negative = inhibition, % at 57.5 µM. 410,000 compounds, 4.5% hits; in the data active means activity change below about -60%; inconclusive means no clear call, values can overlap the other calls; inactive means above about -39%; further: on the % scale 0 is the no-effect control and ±100 the full control effect
#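 Inhibition of viral replication was scored as loss of reporter luminescence in HFFs infected with HCMV-luciferase (MOI 1 PFU/cell) for 72 h; compounds tested at 2 doses, normalized to buffer and Salinomycin controls.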
# Pf growth 48h = Primary qHTS for delayed death inhibitors of the malarial parasite plastid, 48 hour incubation. 310,000 compounds, 5.9% hits. P. falciparum luciferase growth in erythrocytes, 48 h. Potency, µM (highest dose often 28.7 µM), for inactives: at the highest dose activity change, negative = inhibition, usual class: inhibitors; further: potency means the concentration at half of the fitted maximal effect; on the % scale 0 is the no-effect control and ±100 the full control effect
#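 Parasite viability was followed by luminescence of a genomically integrated firefly luciferase. Cultures held 0.1% parasitemia at 2% hematocrit (final), incubated under 5% CO2 at 37 C.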
# Pf growth 96h = Primary qHTS for delayed death inhibitors of the malarial parasite plastid, 96 hour incubation; 320,000 compounds, 6.9% hits; Potency, µM (series often up to 28.7 µM), for the others: at the highest dose activity change, negative = inhibition, actives largely listed as inhibitors; P. falciparum luciferase reporter growth, 96 h; further: potency means the concentration at half of the fitted maximal effect; on the % scale 0 is the no-effect control and ±100 the full control effect
#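 Two-generation exposure (96 h) targets delayed-death phenotype. Reporter parasites carrying integrated firefly luciferase, in red cells at 2% hematocrit and 0.05% parasitemia final, kept at 37 C, 5% CO2; luminescence loss indicates inhibition.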
# Cycloheximide cs = Cycloheximide Counterscreen for Small Molecule Inhibitors of Shiga Toxin | cell reporter, cycloheximide protein synthesis inhibition counterscreen | max response, % | 300,000 compounds, 12% hits; in the data active means max response mostly above about 13%, no sharp cut-off; inactive means mostly below about 14%; further: read at 38.3 µM for the half of the compounds with a filed dose; 0% is about no effect
# Starred values were filed as active, the others as inactive; i = inactive; ? = inconclusive; . = no result shown; [ ] = dose if it differs, or a comment. Unless noted, the call rests on the fitted dose curve; in most records, active means well fitted inhibition curve with a large enough effect; inconclusive means small, poorly fitted or top-dose-only effect, or another doubt; inactive means no such curve, though single readings can be large or run the other way.
SMILES,Shiga inhibitor,HCV inhibitor,HCMV inh,Pf growth 48h,Pf growth 96h,Cycloheximide cs
CN(CC(=O)Nc1ccc(F)c(F)c1F)C(=O)Cc1ccc(S(=O)(=O)N2CCOCC2)s1,.,-16%,115,.,.,.
CC(C)CNC(=O)C1CCN(c2ccc(S(=O)(=O)N3CCOCC3)cc2)CC1,-5,26%,-16,7.4µM*,.,-2
COc1ccc2nc(NC(=O)/C=C/c3ccc4c(c3)OCO4)sc2c1,18,13%,15,-1%,1.9µM*,4
CCOc1ccc(/C=C/C(=O)Nc2ccc(C(N)=O)cc2)cc1OC,-10,5%,-39,9%,-13%,4
COc1ccc(C2C(C#N)=C(SCC(=O)Nc3ccc(C)cc3)NC3=C2C(=O)CC(C)(C)C3)cc1 (stereo not given),27,-24%,-30,13µM*,?,1
COc1ccccc1CNC(=O)CCCNC(=O)c1ccc(Cl)cc1,6,-15%,-21,-5%,0%,8
COc1ccc(-c2cc(=Nc3ccc(C)cc3)c3ccccc3o2)cc1,4,?,-12,?,6.6µM*,1
O=C(Nc1ccc(N2CCN(C(=O)c3ccco3)CC2)c(Cl)c1)c1c(F)c(F)c(F)c(F)c1F,-4,?,-33,?,5%,-1
Clc1ccc(SCc2cc(-c3ccccc3)no2)cc1,2,1%,-31,?,-38%,0
COc1ccc(/C=N/N=C2/NC(=O)C(CC(=O)O)S2)cc1OCc1ccc(Cl)cc1Cl (stereo not given),-3,24%,-35,8%,-21%,-4
CCC(=O)OCC(=O)Nc1cc([N+](=O)[O-])ccc1OC,12,2%,63,13%,36%,-8
COc1cc(/C=N/NC(=O)CSc2n[nH]c(=O)[nH]c2=O)cc(OC)c1O,-8,10%,4,8%,-3%,-3
Cc1nn(-c2ccccc2)cc1/C=N/NS(=O)(=O)c1ccccc1,-21,0%,10,30%,40%,16
C=C(C)CSc1nc2sc3c(c2c(=O)n1-c1ccc(OC)cc1)CCN(C)C3,5,?,-14,1.9µM*,1µM*,-3
O=C(O)CC(C(=O)NCc1ccccc1)C1CCCO1 (stereo not given),-6,0%,-34,1%,0%,-3
CCOC(=O)c1cccc(NS(=O)(=O)c2cc(-c3cnc(C4CC4)o3)ccc2C)c1,.,.,-24,.,.,.
N#Cc1nc(-c2ccco2)oc1NCCCN1CCOCC1,47,6%,13,.,49%,-1
CCCCc1ccc(NC(=O)CSC2=C(C#N)C(c3ccco3)C3=C(CCCC3=O)N2)cc1 (stereo not given),-3,?,-32,1.9µM*,?,19*
Cc1cc(N=Nc2ccccc2C)ccc1N,.,13µM*,27,.,.,.
Cc1ccc(C)c(N2CCN(CCCNC(=O)Cn3ncc4c5ccccc5n(C)c4c3=O)CC2)c1,.,.,-60*,.,.,.
C=CCn1cccc(C(=O)Nc2ccc(OCC)cc2)c1=O,95*,11µM*,-63*,i,125%,35*
Nc1[nH]c(=O)nc(Nc2ccccc2)c1N=O,.,7%,-37,.,.,.
COc1cnc(-c2ccccn2)nc1Sc1ccc(F)cc1,8,0.56µM*,?,4.7µM*,1.7µM*,-2
O=C(NCc1ccco1)c1ccc(Cl)cc1[N+](=O)[O-],-3,24%,-25,7%,27%,-4
O=C(c1ccc(CNS(=O)(=O)c2ccccc2)cc1)N1CCN(c2ccccn2)CC1,2,-18%,-26,-15%,.,9
SMILES,Shiga inhibitor,HCV inhibitor,HCMV inh,Pf growth 48h,Pf growth 96h,Cycloheximide cs
Cc1noc(C)c1COc1ccc(C(=O)Nc2ncccc2O)cc1,.,13%,?,7.4µM*,?,.
COc1ccc(/C=N/N=C2/CC(C)(C)Cc3n[nH]c(=O)cc32)cc1,36*,-15%,-23,-19%,i,19
Cc1ccc(CNC(=O)C2CCN(S(=O)(=O)c3c(C)noc3/C=C/c3cccs3)CC2)cc1,.,.,-27,.,.,.
COc1cccc(CCNC(=O)CCc2nnc(Cc3cc(OC)ccc3OC)o2)c1,23*,4%,-9,-12%,-22%,28*
COc1ccc(CCn2nc(C)c([N+](=O)[O-])c2C)cc1,83*,-6%,14,?,?,30*
CN(C)/C=N/c1nc(-c2ccc3ccccc3c2)cs1,61*,?,129,88%,156%,47*
N#C[C@H](c1ccccc1)C1CCN(C(=O)c2ccco2)CC1,.,.,-9,.,.,.
COc1ccc(Cl)cc1NC(=O)CN(C)C(=O)c1cc(C)oc1C,.,0%,0,?,?,.
CCOC(=O)Cn1c(=O)oc2cc(S(=O)(=O)Nc3cc(OC)cc(OC)c3)ccc21,.,.,19,.,.,.
COc1ccc(Nc2nc(-c3cccc(OC)c3O)nc3ccccc23)cc1,50*,5.6µM*,?,7.4µM*,?,33*
COc1cc2nc(CN3CCN(S(=O)(=O)c4ccccc4)CC3)[nH]c(=O)c2cc1OC,.,13%,?,?,?,.
Cc1cccc(NS(=O)(=O)c2ccc(NC(=O)N3CCCC3)cc2)c1,.,.,9,.,.,.
Cc1cc(C)cc(NC(=O)COC(=O)c2cccc(S(=O)(=O)N3CCCCC3)c2)c1,.,2%,-13,-10%,-10%,.
CCOc1ccc(OCCC(=O)OCC(=O)N(CC)c2c(N)n(Cc3ccccc3)c(=O)[nH]c2=O)cc1,.,11%,-20,.,.,.
COc1cc(/C=N/NC(=O)CNc2n[nH]c(=O)[nH]c2=O)ccc1OCc1ccccc1,-5,-3%,?,-6%,18%,-2
Cc1ccc(CSCC(=O)N2CCN(c3ccccc3)CC2)cc1,12,-3%,?,-7%,4.1µM*,7
O=C(CNc1cccc(S(=O)(=O)N2CCCC2)c1)Nc1ccc(F)c(F)c1,.,?,-16,1.5µM*,1.3µM*,.
CC(=O)Nc1ccc(S(=O)(=O)NCc2cccn2Cc2cccc(C)c2)cc1,.,.,-31,.,.,.
O=C(CCn1nc(-c2ccccc2)ccc1=O)N1CCOCC1,-3,16%,73,5%,1.3µM*,2
Cc1ccc2cc(NC(=O)c3ccc(C(C)(C)C)cc3)ccc2n1,25,?,?,-1%[0.00184 µM],5%,-3
Cn1c2cc(C=O)sc2c2cnn(Cc3ccccc3F)c(=O)c21,-7,.,.,.,.,-6

# Source: PubChem (National Center for Advancing Translational Sciences (NCATS))
